# Reference: PubChem BioAssay (Tox21)
# Records with an inconclusive call do not appear. Values without a mark were called inactive. Activity calls are given as the source filed them. Calls follow the shape of the dose curve; as a rule, active = well fitted inhibition curve with a large enough effect in the signal ratio in the repeat runs (not every such curve was filed as active); inconclusive = weak or mixed curves, or effect the other way; inactive = no such curve, though single readings can be large or run the other way; the % refers to the signal ratio. Non-standard residues stand in square brackets, D forms with d. Residues, ends and D or L forms follow the SMILES beside them. pGlu = O=C1CC[C@@H](C(=O)O)N1; Thz = O=C(O)[C@@H]1CSCN1
# Biological target: Androgen receptor (Homo sapiens) (UniProt P10275)
# Sequence (P10275 whole entry, looked up): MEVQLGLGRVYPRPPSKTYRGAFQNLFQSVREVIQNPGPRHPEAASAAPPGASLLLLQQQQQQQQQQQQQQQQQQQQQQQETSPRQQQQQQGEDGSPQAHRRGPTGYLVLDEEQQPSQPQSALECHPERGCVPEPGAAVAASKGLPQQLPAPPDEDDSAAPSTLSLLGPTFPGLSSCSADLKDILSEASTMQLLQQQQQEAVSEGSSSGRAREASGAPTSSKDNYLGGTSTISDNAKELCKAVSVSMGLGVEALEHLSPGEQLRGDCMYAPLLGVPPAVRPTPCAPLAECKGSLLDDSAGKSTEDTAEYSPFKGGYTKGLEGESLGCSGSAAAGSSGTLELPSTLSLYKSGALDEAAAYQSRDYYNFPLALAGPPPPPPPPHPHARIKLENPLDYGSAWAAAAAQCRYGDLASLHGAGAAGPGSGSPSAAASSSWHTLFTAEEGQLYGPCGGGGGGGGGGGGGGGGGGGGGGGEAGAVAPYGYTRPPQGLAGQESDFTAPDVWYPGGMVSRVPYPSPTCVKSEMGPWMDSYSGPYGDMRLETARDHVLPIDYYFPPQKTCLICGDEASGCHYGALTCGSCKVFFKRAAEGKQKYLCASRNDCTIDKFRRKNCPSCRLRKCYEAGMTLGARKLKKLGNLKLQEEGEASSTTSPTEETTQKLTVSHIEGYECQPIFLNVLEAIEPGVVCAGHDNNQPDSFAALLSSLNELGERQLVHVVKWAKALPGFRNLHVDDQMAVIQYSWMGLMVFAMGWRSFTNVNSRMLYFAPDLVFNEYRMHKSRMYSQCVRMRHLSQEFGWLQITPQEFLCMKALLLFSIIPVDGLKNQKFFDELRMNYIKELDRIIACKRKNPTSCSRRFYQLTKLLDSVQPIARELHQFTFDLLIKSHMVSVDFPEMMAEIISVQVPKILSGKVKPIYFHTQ
# Test: qHTS assay to identify small molecule antagonists of the androgen receptor (AR) signaling pathway (AID 743035)
# Conditions: HEK293 AR-UAS-bla, R1881-stimulated, beta-lactamase FRET, 16 h; series mostly up to 58.5 µM; activity change, negative = inhibition: at the top concentration
# Source text: National Center for Advancing Translational Sciences [NCATS]
# NIH Chemical Genomics Center [NCGC]
# U.S. Environmental Protection Agency [EPA]
# National Institutes of Environmental Health Sciences [NIEHS]
# National Toxicology Program [NTP]
# U.S. Food and Drug Administration [FDA]
# Androgen receptor (AR), a nuclear hormone receptor, plays a critical role in AR-dependent prostate cancer and other androgen related diseases. Endocrine disrupting chemicals (EDCs) and their interactions with steroid hormone receptors like AR may cause disruption of normal endocrine function as well as interfere with metabolic homeostasis, reproduction, developmental and behavioral functions. To identify the compounds that inhibit AR signaling, GeneBLAzer AR-UAS-bla-GripTite cell line (Invitrogen, Carlsbad, CA, USA) containing a beta-lactamase reporter gene under control of an Upstream Activator Sequence (UAS) stably integrated into HEK293 cells was used to screen the Tox21 10K compound library.
# Tox21 Assay Protocol Summary:
# AR-bla cells were dispensed at 2,000 cells/5 uL of assay medium per well into black wall/clear-bottom 1536-well plates using a Multidrop Combi (ThermoFisher Scientific, Waltham, MA) dispenser. After the assay plates were incubated at a 37C and 5% CO2 for 4 hr, 23 nL of compounds dissolved in DMSO, positive controls or DMSO only was transferred to the assay plate by a Pintool station (Kalypsys, San Diego, CA), followed by addition of 1 uL of agonist (R1881) in culture medium using a Bioraptr Flying Reagent Dispenser (FRD) workstation (Beckman Coulter, Indianapolis, IN, USA). The plates were incubated at a 37C and 5% CO2 for 16 h. After 1 uL of LiveBLAzerTM B/G FRET substrate was added using a Bioraptr FRD, the plates were incubated at room temperature for 2 h and fluorescence intensity was measured by an Envision plate reader (PerkinElmer, Shelton, CT).
# % is scaled to controls: 0 for no effect and ±100 for the full control effect; potency is read from the fitted curve at half-maximal effect.
Structure (SMILES),"activity change, negative = inhibition",Potency
CN1c2c(nc(N)[nH]c2=O)NCC1CNc1ccc(C(=O)NC(CCC(=O)O)C(=O)O)cc1 (stereo not given),5.76%,
Oc1cc(O)cc(O)c1,5.9%,
O=C1C(=O)c2ncccc2-c2cccnc21,,23.9 µM (active)
C[C@@H]1C[C@H]2C3C[C@H](F)C4=CC(=O)C=CC4(C)[C@@]3(F)[C@@H](O)CC2(C)[C@@]1(O)C(=O)COC(=O)C(C)(C)C (stereo not given in full),-19.4%,
CC(CCc1ccc(O)cc1)NCC(O)c1ccc(O)cc1 (stereo not given),4.21%,
COc1ccc2c(=O)c(C)c(-c3ccccc3)oc2c1CN(C)C,7.62%,
CC1(C)C(\C=C/C=C\C=C/C=C2/N(CCCCS(=O)(=O)O)c3ccc4ccccc4c3C2(C)C)=[N+](CCCCS(=O)(=O)[O-])c2ccc3ccccc3c21,8.11%,
CC1(C)S[C@@H]2[C@H](NC(=O)C(C(=O)Oc3ccc4c(c3)CCC4)c3ccccc3)C(=O)N2[C@H]1C(=O)O (stereo not given in full),5.17%,
CCC(c1ccccc1)c1noc(CCN(CC)CC)n1 (stereo not given),-4.98%,
O=C1CSC2(CCN(CCCN3c4ccccc4Sc4ccc(Cl)cc43)CC2)N1,,21.3 µM (active)
Nc1nc2c(c(=O)[nH]1)N(C=O)C(CNc1ccc(C(=O)N[C@@H](CCC(=O)O)C(=O)O)cc1)CN2 (stereo not given in full),0.14% [at 27 µM],
CC(=O)O[C@H]1C(=O)[C@@]2(C)[C@H]([C@H](OC(=O)c3ccccc3)[C@]3(O)C[C@H](OC(=O)[C@H](O)[C@@H](NC(=O)c4ccccc4)c4ccccc4)C(C)=C1C3(C)C)[C@]1(OC(C)=O)CO[C@@H]1C[C@@H]2O,,0.0169 µM (active)
C=C1C(=O)O[C@H]2[C@H]1CC/C(C)=C\CC[C@@]1(C)O[C@@H]21,,23.9 µM (active)
O=C(O)C1=C(CSc2nnnn2CS(=O)(=O)O)CS[C@@H]2[C@H](NC(=O)[C@H](O)c3ccccc3)C(=O)N12,-3.84%,
CCOC(=O)COc1ccc2c(C)c(CCN(CC)CC)c(=O)oc2c1,0.35%,
CCCCCCCCCCCCCCCC(=O)OC[C@@H](COP(=O)([O-])OCC[N+](C)(C)C)OC(=O)CCCCCCCCCCCCCCC,8.22%,
CS(=O)(=O)OCC(O)C(O)COS(C)(=O)=O (stereo not given),6.7%,
O=C(O)c1ccc(NC(=O)[C@H](Cc2ccc(O)cc2)NC(=O)c2ccccc2)cc1,-16.8%,
COc1cc2c(cc1OC)[C@@H](c1ccccc1)CN(C)CC2,-2.7%,
C#C[C@]1(O)CC[C@H]2[C@@H]3CCC4=C/C(=N/O)CC[C@@H]4[C@H]3CC[C@@]21CC,,26.8 µM (active)

Structure (SMILES),"activity change, negative = inhibition",Potency
CC(C)CCCC(C)NC(C)C (stereo not given),-1.83%,
Cc1cccc(C)c1NC(=O)NC1=CCCN1C,-19.8%,
O=C1CC[C@@H](C(=O)N2CSC[C@H]2C(=O)O)N1 ([pGlu]-[Thz]-OH),-9.17%,
CCN(CC)c1ccc(N=Nc2ccc(S(=O)(=O)N(C)C)cc2)c(S(=O)(=O)NCC[n+]2ccccc2)c1,5.07%,
Nc1ccn(C[C@@H](CO)OCP(=O)(O)O)c(=O)n1,-0.693%,
C[N@+]12CCCC[C@@H]1CCC(=C(c1cccs1)c1cccs1)C2,-18.1%,
O=C(O)c1c(Cl)c(Cl)c(Cl)c(Cl)c1-c1c2cc(I)c(=O)c(I)c-2oc2c(I)c(O)c(I)cc12,18.3%,
C[N+]1(C)CCN(CC(O)(c2ccccc2)C2CCCCC2)CC1 (stereo not given),-2.99%,
CC(C)CN(C[C@@H](O)[C@H](Cc1ccccc1)NC(=O)O[C@@H]1CCOC1)S(=O)(=O)c1ccc(N)cc1,,26.8 µM (active)
Cc1cc(O)c2c(c1)O[C@@]1(C)CC[C@H]3C(C)(C)CCCC34CO[C@@H]2[C@H]41 (stereo not given in full),,23.9 µM (active)
CCCCOC(=O)C(=O)Nc1cccc(-c2nn[nH]n2)c1,-0.875%,
O=C(O)c1cc(N=Nc2ccc(O)c(C(=O)O)c2)ccc1O,-3.02%,
CCOC(=O)c1cc(-c2ccccc2)nc2ccc(C)cc12,9.54%,
Cc1cccc(C)c1N(CCCc1cccnc1)C(=O)C(C)N (stereo not given),7.9%,
Cc1ncc(C[n+]2csc(CCOP(=O)(O)OP(=O)(O)O)c2C)c(N)n1,-0.912%,
CC(C)(C)NC(=O)[C@H]1CC[C@H]2[C@@H]3CC=C4C=C(C(=O)O)CC[C@]4(C)[C@H]3CC[C@]12C,-0.646%,
CN[C@H]1CCc2cc(OC)c(OC)c(OC)c2-c2ccc(OC)c(=O)cc21,,0.0601 µM (active)
CC(=O)O[C@H]1C[C@@]2(C)[C@@H](C[C@@H](O)[C@H]3[C@@]4(C)CC[C@@H](O)[C@@H](C)[C@@H]4CC[C@@]32C)/C1=C(\CCC=C(C)C)C(=O)O,1.42%,
Nc1c(Br)cc(Br)cc1CNC1CCC(O)CC1 (stereo not given),-0.419%,
C#CCC(Cc1cnc2nc(N)nc(N)c2n1)c1ccc(C(=O)N[C@@H](CCC(=O)O)C(=O)O)cc1 (stereo not given in full),8.36%,
